HPGD inh – HPGD (human) dehydrogenase inhibition | Potency, µM, usual class: inhibitors | purified HPGD, NADH fluorescence kinetic, PGE2 substrate | 150,000 tested, 4.3% active
Target sequence (P15428 whole entry, looked up): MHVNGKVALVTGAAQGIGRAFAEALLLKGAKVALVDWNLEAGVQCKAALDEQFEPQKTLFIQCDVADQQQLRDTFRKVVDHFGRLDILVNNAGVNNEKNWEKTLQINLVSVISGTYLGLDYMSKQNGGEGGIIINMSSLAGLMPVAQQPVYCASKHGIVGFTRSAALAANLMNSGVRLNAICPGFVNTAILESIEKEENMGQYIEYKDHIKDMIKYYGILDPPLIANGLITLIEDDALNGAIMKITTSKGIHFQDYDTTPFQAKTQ
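NADH formation kinetics: reaction with 30 uM PGE2 and 1 mM NAD+ (final), 20 nM enzyme, Tris-HCl pH 8 with Tween 20, after 15 min compound preincubation at room temperature. Fluorescence change, last versus first of five reads.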
ALDH1A1 inh – ALDH1A1 (human) enzyme inhibition; P00352; Purified ALDH1A1, NADH fluorescence, propionaldehyde substrate; Potency, µM (series often up to 75.3 µM), most hits filed as inhibitors; 220,000 tested, 7.3% active; AID 1030
PNC assembly inh – blocks assembly of the perinucleolar compartment; activity change (PNC), negative = inhibition, % at 10 µM; PC3M PTB-GFP, PNC prevalence imaging, 16 h; hits give low values; 140,000 tested, 3.1% active;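 active = readout at or below -70, meaning at least 70% loss of cells showing the perinucleolar compartment, a nuclear body marking cancer cells; inconclusive = readout between -30 and a set limit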
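Compounds are pinned in duplicate onto adhered PC3M cells stably expressing GFP-tagged PTB and incubated 16 h at 37 C. Cells are then fixed, nuclei stained with Hoechst, and PNC-positive cells counted.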
IMPase cell inh – membrane-permeable compound that blocks inositol monophosphatase | P97697 | CHO-M1 cells, IP1 accumulation, HTRF TR-FRET ratio | 120,000 tested, under 10 active | inhibition (IP1 accumulation), % at 46.1 µM | AID 901; active = well fitted curve in the direction sought with a large enough effect in the signal ratio, not every such curve was filed as active; inconclusive = small, poorly fitted or top-dose-only effect, or a change in a side signal; inactive = no such curve, though single readings can be large or run the other way; the % refers to the signal ratio;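 note: cells stimulated with carbachol in lithium chloride buffer; higher means more IMPase inhibition seen as more IP1 and lower FRET ratio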
Target sequence (P97697 whole entry, looked up): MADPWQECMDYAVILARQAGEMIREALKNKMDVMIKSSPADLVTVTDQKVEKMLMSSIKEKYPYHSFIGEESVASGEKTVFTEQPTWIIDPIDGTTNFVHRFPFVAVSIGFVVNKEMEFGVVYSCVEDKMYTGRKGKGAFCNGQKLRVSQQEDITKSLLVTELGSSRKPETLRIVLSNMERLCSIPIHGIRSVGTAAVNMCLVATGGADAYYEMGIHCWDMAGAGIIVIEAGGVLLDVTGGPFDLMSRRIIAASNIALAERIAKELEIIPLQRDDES
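Seeded CHO-M1 cells were dosed with compound at up to 46 uM, stimulated with carbachol for 30 min, then lysed in IP-One detection reagents. Higher IP1 lowers the TR-FRET signal.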
IMPase Li cell – IMPase inhibition in cells with lithium potentiation. CHO-M1 cells, IP1 TR-FRET (IP-One), carbachol + lithium. Potency, µM (highest dose often 59.4 µM), hits mostly inhibitors. 210,000 tested, 0.35% active. AID 1457; active = well fitted inhibition curve with a large enough effect; inconclusive = small, poorly fitted or top-dose-only effect; inactive = no such curve, though single readings can be large or run the other way;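 note: IP1 builds up when IMPase is blocked and the TR-FRET signal falls; nearly all actives have a fitted effect of over 50% in size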
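IP1 accumulation measured by competitive TR-FRET in lysed CHO-M1 cells after 30 min compound exposure at 37C, with a small lithium addition to potentiate weak responses. Hill-equation AC50 from ratio and donor-channel data.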
A number is an active result; - = inactive; ? = inconclusive; . = no result given; [ ] = another dose, or the depositor's remark. Sampled rows, rich in hits. Any-hit rate of the full collection: about 11%. Unless noted, calls come from the whole dose curve; as a rule, active = well fitted inhibition curve with a large enough effect (not every such curve was filed as active); inconclusive = small, poorly fitted or top-dose-only effect, or another doubt; inactive = no such curve, though single readings can be large or run the other way.

SMILES | HPGD inh | ALDH1A1 inh | PNC assembly inh | IMPase cell inh | IMPase Li cell
O=C(CCNc1ccccc1)c1cccc([N+](=O)[O-])c1 | . | ? | - | - | .
CCOC(=O)c1sc(N2C(=O)c3oc4ccc(F)cc4c(=O)c3C2c2ccc(O)cc2)nc1C (configuration not stated) | . | . | . | - | .
CC(C)Cc1nc2sc3c(=O)[nH]cnc3c2c2c1CCC2 | ? | - | ? | . | 10µM
O=C1C2C(C(=O)N1CCc1ccccc1)C1C=CC2C12CC2 (configuration not stated) | - | ? | - | - | -
Cc1ccc2nc(SCC(=O)Nc3cc(C(F)(F)F)ccc3N3CCOCC3)[nH]c2c1 | - | - | -104 | - | -
COC(=O)C1=C(CSCc2ccco2)NC(=O)NC1c1cc(C)ccc1C (configuration not stated) | - | ? | - | - | -
COc1cc2c(cc1OC)-c1cc(N3CCCc4ccccc43)nc(=O)n1CC2 | - | 11µM | - | - | -
COCCn1c(C)cc(C(=O)CSc2ccc3ccccc3n2)c1C | - | - | - | - | -
Cc1cc(C)n(S(=O)(=O)c2ccc(Cl)c(Cl)c2Cl)n1 | - | - | - | - | -
CCOC(=O)c1cccc(NC(=O)CSc2nc3ccccc3c(=O)n2CCOC)c1 | - | - | ? | - | -
O=C1C2Cc3c([nH]c4ccccc34)C(c3ccccc3)N2C(=O)C2Cc3c([nH]c4ccccc34)C(c3ccccc3)N12 (configuration not stated) | . | -[13.5 µM] | . | . | .
CN1CCN(c2ncc3nc(-c4ccccc4)c(=O)n(CCC#N)c3n2)CC1 | ? | ? | . | . | -
CCc1cc2c(=O)c(-c3nc4ccccc4n3C)c(C(C)C)oc2c(CN2CCN(C)CC2)c1O | ? | ? | -104 | - | -
CC(=O)c1c(C)oc2c1cc(NS(=O)(=O)c1ccc(Cl)c(C)c1)c1ccccc12 | . | . | . | - | .
CCOc1ccc(C(=O)N2CCCC2)cc1OC | 28µM | - | - | - | -
COc1cc(OC)cc(-c2nnc(SCC(=O)N3CCCCC3)o2)c1 | 25µM | - | - | - | -
Cc1ccccc1N1C(=O)C2ON(c3ccccc3)C(c3cccnc3)C2C1=O (configuration not stated) | - | - | - | - | -
COc1ccc2cc(CN(CC3CCCO3)C(=S)NCc3ccco3)c(=O)[nH]c2c1 (configuration not stated) | . | 3.5µM | . | . | -
O=C(CSCc1ccccc1)N=Nc1c(O)[nH]c2ccccc12 | - | ? | - | - | -
CN(C)c1ccc(/C=C2/C(=O)Nc3ccccc32)cc1 | - | ? | . | - | -
COC(=O)C/C=C\[C@@H](C)[C@@H](/C=N\O[C@@H]1O[C@H](COC(C)=O)[C@@H](OC(C)=O)[C@H](OC(C)=O)[C@H]1OC(C)=O)NS(=O)(=O)c1ccc(C)cc1 | . | -[13.5 µM] | . | . | .
CC(C)(CO)[C@H](O)C(=O)NCCC(=O)O | - | - | . | - | -
Cc1ccc(-c2nnc(COc3cccc(-n4cnnn4)c3)o2)cc1 | - | - | -103 | - | -
CSC1=N/C(=C\c2ccccc2F)C(=O)S1 | . | - | - | - | .
Cc1cc2oc(=O)cc(CN3CCC(C)CC3)c2cc1Cl | - | 20µM | - | - | -
SMILES | HPGD inh | ALDH1A1 inh | PNC assembly inh | IMPase cell inh | IMPase Li cell
CC(=O)N(C)c1ccc(NC(=O)c2cnn(C)c2)cc1 | - | - | - | - | -
C/C(CCC(=O)OC[C@@H]1O[C@H](C#Cc2ccccc2)C=C[C@@H]1Oc1ccc(C)cc1)=N/O[C@@H](C)CN1CCCc2nc(C)c(C)cc21 | . | -[13.5 µM] | . | . | .
O=C(c1ccc(COc2ccccc2Br)cc1)N1CCCCCC1 | . | - | . | . | -
CC(C)(C)n1nnnc1CN1C2CCC1CC(NC(=O)Nc1ccccc1)C2 (configuration not stated) | - | ? | - | - | -
O=C1COc2ccc(N3C(=O)C=CC3=O)cc2N1 | . | 6.3µM | . | . | -
O=C1C(Cl)=C(NC2CCc3ccccc32)C(=O)c2ncccc21 (configuration not stated) | - | 11.2µM | . | . | -
COCCn1c(=O)c(-c2cccs2)nc2cnc(N(C)C)nc21 | . | ? | . | . | -
Cc1cc(C)nc(Nc2nc3ccccc3[nH]2)n1 | - | - | ? | - | -
COc1ccc(CNC(NC(=O)c2ccccc2)(C(F)(F)F)C(F)(F)F)cc1 | - | - | - | - | -
Cc1onc(-c2c(F)cccc2Cl)c1C(=O)Nc1ccc(S(=O)(=O)Nc2ncccn2)cc1 | - | - | -123 | - | -
S=c1nc[nH]c2c1[nH]c1ccccc12 | 25µM | 14µM | ? | ? | 4.5µM
Oc1ccc2ccccc2c1CN(Cc1c(O)ccc2ccccc12)C1CCCCC1 | - | ? | . | . | -
COc1cc(OC)c(S(=O)(=O)N2CCCCC2)cc1S(=O)(=O)N1CCCCC1 | - | 3.5µM | ? | - | -
O=C(NCSc1ccnc(SCNC(=O)c2ccc(F)cc2)n1)c1ccc(F)cc1 | 22.4µM | ? | -97.1 | - | -
CCOc1ccc(N2C(=O)/C(=C/c3ccco3)N(C)C2=S)cc1 | - | ? | - | - | -
COc1ccc(NC(=S)N(CCc2nc3cc(C)c(C)cc3[nH]2)Cc2cccnc2)cc1 | - | 13µM | - | - | -
CS(=O)(=O)Nc1ccc(C(=O)N2CCCCC2)cc1 | 14µM | ? | - | - | -
CCOC(=O)C1=NN(c2ccc([N+](=O)[O-])cc2)CC1C(=O)OC (configuration not stated) | - | 1.1µM | - | - | -
CCOC(=O)N1CCN(Cc2nc3c(c(=O)[nH]c(=O)n3C)n2Cc2ccccc2C)CC1 | - | ? | - | - | -
COc1ccc(C(=O)NCCn2ccc3ccccc32)c(OC)c1 | ? | 10µM | - | ? | -
CCc1cccc(NS(=O)(=O)c2c(C)nc3sc(CC)nn3c2=O)c1 | . | . | . | - | .
CCC1=C2CC[C@H]3C(=O)N(c4ccccc4)C(=O)[C@H]3[C@H]2[C@@]2(C)C(=O)N(Cc3ccccc3)C(=O)N2C1=O | - | 20µM | . | . | -
COC(=O)C1C(c2ccc(N(C)C)cc2)C(C(=O)OC)S(=O)(=O)CS1(=O)=O (configuration not stated) | . | 10µM | . | . | -
O=[N+]([O-])c1ccccc1OCCOCCOc1cccc2cccnc12 | - | ? | -86 | . | -
O=C(CCSc1ccccc1)NCC1CCCO1 (configuration not stated) | 15.8µM | - | ? | - | -
SMILES | HPGD inh | ALDH1A1 inh | PNC assembly inh | IMPase cell inh | IMPase Li cell
COc1ccc(OC(C)C(=O)N2CCCc3ccccc32)cc1 (configuration not stated) | . | - | . | . | -
C/C(=C\C(=O)c1cccnc1)Nc1ccc(O)cc1 | 16µM | ? | - | - | -
COc1cccc(CCc2nnc(CCC(=O)N3CCN(Cc4ccccn4)CC3)o2)c1 | . | 8.9µM | . | . | -
CC(=O)Nc1ccc(NC(=O)COC(=O)Cc2c[nH]c3ccccc23)cc1 | - | 14.1µM | - | . | -
O=C(Cc1cccs1)N/N=C/C=C/c1ccco1 | ? | 3.98µM | - | . | -
O=S1(=O)CC(O)C(N2CCCCC2)C1 (configuration not stated) | - | - | - | - | -
